Measured values from PubChem BioAssay (EPA / NIEHS).
Several values for one entry are separate records, joined by “and”; a condition that tells them apart may be missing. Equal entries are not always repeated. Activity calls are given as the source filed them. Rule for the calls: active = hit-call score of the fitted dose curve at least 0.9, where 1 is the maximum; inactive = score below 0.9.

Experiment: BSK_LPS_PGE2: BioMAP Diversity Plus: LPS Assay for Prostaglandin E2 (PGE2) Biomarker Activity (AID 2283082)
Conditions: primary human HUVEC with PBMC; actives raise or lower the signal
Procedure: BSK_LPS is a cell-based, multiplexed-readout assay that uses umbilical vein endothelium and peripheral blood mononuclear cells, a human vascular primary cell co-culture, with measurements taken at 24 hours after chemical dosing in a 96-well plate.BSK_LPS_PGE2 is an assay component measured in the BSK_LPS assay. It measures PGE2 antibody related to regulation of gene expression using ELISA technology.Data from the assay component BSK_LPS_PGE2 was analyzed into 1 assay endpoint. This assay endpoint, BSK_LPS_PGE2, was analyzed with bidirectional fitting relative to DMSO as the negative control and baseline of activity. Using a type of binding reporter, gain or loss-of-signal activity can be used to understand changes in the signaling as they relate to the gene PTGER2. Furthermore, this assay endpoint can be referred to as a primary readout, because this assay has produced multiple assay endpoints where this one serves a signaling function. To generalize the intended target to other relatable targets, this assay endpoint is annotated to the gpcr intended target family, where the subfamily is rhodopsin-like receptor.
The levels of cell surface (or secreted, indicated by the prefix "s") biomarker endpoints were measured by ELISA. Overt cytotoxicity to cells in confluent adherent cultures (all systems other than the BT system) was assessed by measuring total protein levels using sulforhodamine B (SRB) staining in parallel cultures at the time of biomarker measurements, indicated as SRB endpoints. For proliferation assays for adherent cell types, individual cell types are cultured at sub-confluence and relative cell numbers quantified by SRB staining at time points optimized for each system (48 h: 3C and CASM3C systems; 72 h: BT and HDF3CGF systems; 96 h: SAg system). SRB was performed by staining cells with 0.1% SRB after fixation with 10% TCA and reading wells at 560 nm.Viability and proliferation of PBMC (T cells) was quantified by Alamar Blue reduction for the SAg and BT systems. For PBMC viability (referred to as PBMC Cytotoxicity within the assay endpoint names), cells were plated (75,000/well in a 96-well plate) and then chemical samples added for 1 h before addition of activators, SEB and TSST-1 (20 ng/mL final concentration each). Cells were incubated for 90 h. Then, Alamar Blue (20 uL/well) (Invitrogen, Cat DAL1100) was added for 6 h, and the plates were read with a fluorescence microplate reader at 546/580 nm (excitation/emission). For PBMC proliferation, cells were plated and activated as above but incubated for only 16 h prior to addition of Alamar Blue. Plates were read after 6 h.

**Q.** For CS(=O)(=O)OCCCCOS(C)(=O)=O, which outcome is on record?
**A.** inactive

**Q.** For CN(C)C(=O)Nc1ccc(Oc2ccc(Cl)cc2)cc1, which AC50 is on record?
**A.** 5.86 µM (active)

**Q.** With CN(c1nccc(=O)[nH]1)C1CCN(c2nc3ccccc3n2Cc2ccc(F)cc2)CC1 as the molecule, how does the outcome read?
**A.** inactive

**Q.** For O=C1OC2(c3ccccc31)c1ccc(O)c(Br)c1Oc1c2ccc(O)c1Br, which AC50 is on record?
**A.** 11.1 µM (active)

**Q.** For CCN(CC)C(=O)N(CC)CC, which outcome is on record?
**A.** inactive

**Q.** With CCCCCCCCCCCCCCCC(=O)OC/C=C(C)/C=C/C=C(C)/C=C/C1=C(C)CCCC1(C)C as the molecule, how does the outcome read?
**A.** inactive

**Q.** With O=C1c2ccccc2C(=O)c2c(O)ccc(O)c21 as the molecule, how does the AC50 read?
**A.** 0.233 µM (active)

**Q.** With CC(=O)C1(C)CC2=C(CCCC2(C)C)CC1C (stereo not given) as the molecule, how does the outcome read?
**A.** inactive

**Q.** Which outcome does the source give for C=C(C)C(=O)OCCOCCOCCOCCOC(=O)C(=C)C here?
**A.** inactive

**Q.** With CCC(C)c1cc([N+](=O)[O-])cc([N+](=O)[O-])c1OC(=O)OC(C)C (stereo not given) as the molecule, how does the AC50 read?
**A.** 5.42 µM (active)

**Q.** For CC(=O)Nc1ccc(C(=O)CCl)cc1, which AC50 is on record?
**A.** 1.17 µM (active)

**Q.** With CC(C)(C)CC(C)(C)c1ccc(OCCOCC[N+](C)(C)Cc2ccccc2)cc1 as the molecule, how does the outcome read?
**A.** inactive

**Q.** For C=C(C)C(=O)OCCOCCOCCOC(=O)C(=C)C, which outcome is on record?
**A.** inactive

**Q.** Which AC50 does the source give for CCCCCC(C=O)=Cc1ccccc1 here?
**A.** 34 µM (active)

**Q.** For CC1(C)CCC[C@]2(C)[C@H]3CCO[C@]3(C)CC[C@@H]12, which outcome is on record?
**A.** inactive

**Q.** Which outcome does the source give for C1=CC2C3C=CC(C3)C2C1 (stereo not given) here?
**A.** inactive

**Q.** With O=CN1CCOCC1 as the molecule, how does the outcome read?
**A.** inactive

**Q.** Which outcome does the source give for COc1ccc(CCN2CCC(Nc3nc4ccccc4n3Cc3ccc(F)cc3)CC2)cc1 here?
**A.** inactive

**Q.** Which outcome does the source give for O=C1OC[C@H](Cc2cccc(O)c2)[C@H]1Cc1cccc(O)c1 here?
**A.** inactive

**Q.** For CC(CN=Cc1ccccc1O)N=Cc1ccccc1O (stereo not given), which outcome is on record?
**A.** inactive

**Q.** With C=CC(C)(O)CCC=C(C)C (stereo not given) as the molecule, how does the outcome read?
**A.** inactive

**Q.** Which outcome does the source give for COc1ccc(OC)c(N=Nc2c(O)ccc3ccccc23)c1 here?
**A.** inactive

**Q.** With CCCCN(CCCC)C(=O)N(CCCC)CCCC as the molecule, how does the outcome read?
**A.** inactive

**Q.** Which AC50 does the source give for CCOC(=O)C(C#N)=C(c1ccccc1)c1ccccc1 here?
**A.** 6.95 µM (active) and 2.79 µM (active)

**Q.** For CS(=O)(=O)c1ccc(C2=C(c3ccccc3)C(=O)OC2)cc1, which outcome is on record?
**A.** inactive

**Q.** With IC(I)I as the molecule, how does the outcome read?
**A.** inactive

**Q.** With CCCCCCC(CO)CCCC (stereo not given) as the molecule, how does the outcome read?
**A.** inactive

**Q.** Which outcome does the source give for CC(C=O)Cc1ccc(C(C)(C)C)cc1 (stereo not given) here?
**A.** inactive

**Q.** With C=C(C)[C@H]1CC=C(C)C(=O)C1 as the molecule, how does the outcome read?
**A.** inactive

**Q.** Which outcome does the source give for c1ccc2cc(Nc3ccc(Nc4ccc5ccccc5c4)cc3)ccc2c1 here?
**A.** inactive

**Q.** With CC(C)(N=C=O)c1cccc(C(C)(C)N=C=O)c1 as the molecule, how does the outcome read?
**A.** inactive

**Q.** For C[C@@H]1CCN(C(=O)[C@H](CCCN=C(N)N)NS(=O)(=O)c2cccc3c2NC[C@H](C)C3)[C@@H](C(=O)O)C1, which outcome is on record?
**A.** inactive

**Q.** For CC=Cc1ccc(OCC)c(O)c1, which AC50 is on record?
**A.** 0.44 µM (active)

**Q.** Which outcome does the source give for CC(=O)c1c(C)c([N+](=O)[O-])c(C(C)(C)C)c([N+](=O)[O-])c1C here?
**A.** inactive

**Q.** With O=C(Nc1ccc2c(O)c(N=Nc3ccc(N=Nc4ccc(S(=O)(=O)O)cc4)cc3)c(S(=O)(=O)O)cc2c1)c1ccccc1 as the molecule, how does the outcome read?
**A.** inactive

**Q.** For CC1(C)C2=CCCC(C)(C)[C@]23CC[C@H]1C3, which outcome is on record?
**A.** inactive

**Q.** For CSCCC=O, which outcome is on record?
**A.** inactive

**Q.** For Oc1c(Cl)cc(Cl)c(Cl)c1Cc1c(O)c(Cl)cc(Cl)c1Cl, which outcome is on record?
**A.** inactive

**Q.** With CN(C)C(=S)SC(=S)N(C)C as the molecule, how does the outcome read?
**A.** inactive

**Q.** Which outcome does the source give for Clc1cc(Cl)c(-c2c(Cl)c(Cl)cc(Cl)c2Cl)cc1Cl here?
**A.** inactive
